Vif inh = HIV Vif inhibition; HEK293T cells, Vif self-association by quenched fluorescence, imaging, 24 h; inhibition, % at 7.49 µM; 0.35% of 340,000 active; in the data active = inhibition above about 50%, passing the limit was not always enough
esBAF inh = SWI/SNF esBAF complex inhibition; mouse ES cells, Bmi1-luciferase knock-in reporter, 24 h; 100% = twice the neutral-well signal; reporter increase, % at 12.5 µM; 2% of 350,000 active; AID 602393; in the data active = activation above about 40%;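 also: a rise in the Bmi1 reporter signal indicates esBAF inhibition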
HSF-1 act = increases HSF-1 driven luciferase reporter signal. NIH3T3-HGL HSF-1 luciferase reporter, MG132, 8 h; 100% = twice DMSO control signal. activation, % at 9 µM. 1.7% of 300,000 active. AID 504408;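 active = mean replicate activation of at least 50% with a set share of replicates each reaching 50%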
HSF1 inhib = HSF1 inhibition; NIH3T3-HGL HSE-luciferase, MG132-induced, luminescence 8 h; stronger effect = lower value; activity change, negative = inhibition, % at 7.5 µM (by protocol); 0.77% of 300,000 active; AID 2098;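 active = more than half of replicate wells show activity change below -50%, luminescence cut by over half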;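 also: luciferase reports HSF-1 transcriptional activity via heat shock element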
Numbers stand for hits; n = inactive; u = inconclusive; x = no result given. Hits are enriched below; roughly 3.4% of the tested compounds scored in any of these assays.

SMILES | Vif inh | esBAF inh | HSF-1 act | HSF1 inhib
COCC(=O)N(C[C@H]1N[C@@H](CO)[C@@H]1c1ccc(-c2cccnc2)cc1)C(C)C | x | n | x | x
CC(C)Oc1cc(F)ccc1-c1cc(C(=O)NC2CCCCC2)[nH]n1 | n | n | x | x
Cc1ccc(C(C(=O)NC2CCCC2)N2CCc3ccccc32)cc1 (configuration not stated) | n | n | 58 | n
O=C(NCc1ccc(F)cc1)[C@H]1[C@H](CO)[C@H]2Cn3c(cccc3=O)[C@H]2N1C(=O)C1CC1 | x | n | x | x
CC(=O)Nc1nc(COc2ccc3ccccc3c2)cs1 | n | n | n | n
COCCNC(=O)C[C@H]1CC[C@H]2[C@H](COc3ccc(NC(=O)C4CCCC4)cc3C(=O)N2C)O1 | x | n | x | x
O=C(C[C@@H]1CC[C@H](NS(=O)(=O)c2cccc(F)c2)[C@H](CO)O1)NCc1ccc2c(c1)OCO2 | x | n | x | x
CC(=O)Nc1ccc(NC(=O)c2nc(S(=O)(=O)Cc3ccccc3)ncc2Cl)cc1 | n | n | n | -93.6
COc1ccc(C#Cc2cnc3c(c2)C(=O)N([C@@H](C)CO)C[C@@H](C)[C@@H](CN(C)C(=O)Nc2cccc(OC)c2)O3)cc1 | x | n | x | x
CSc1ccccc1OCc1cc(C(=O)NCc2ccc(C)s2)no1 | n | n | n | n
Cc1cnn(-c2cc(N/N=C/c3cccc(F)c3)ncn2)c1 | n | x | 56 | n
CN(C)c1ccc(/C=N/c2cc(-c3ccccc3)nn2-c2ccccc2)cc1 | n | 62.1 | n | n
CCC(=O)CCC(=O)c1ccc2ccccc2c1 | n | x | n | -58
C[C@@H]1CCCCO[C@H](CN(C)Cc2ccc(Cl)c(Cl)c2)[C@H](C)CN([C@@H](C)CO)C(=O)c2cc(NC(=O)NC3CCCCC3)ccc2O1 | x | n | x | x
N#C[C@@H]1N[C@@H](CO)[C@H]1c1ccc(C#CC2CCCC2)cc1 | x | n | x | x
Cc1cc(F)c(F)c(C(=O)N2CCOCC2)c1Cl | x | n | 62 | n
Cc1ccc(S(=O)(=O)Nc2ccc3c(c2)CC(=O)N([C@H](C)CO)C[C@H](C)[C@H](CN(C)S(=O)(=O)c2cn(C)cn2)O3)cc1 | x | n | x | x
N#CC(C(=O)NCCc1ccccc1)c1nc2ccccc2nc1N1CCOCC1 (configuration not stated) | 64 | n | n | n
COCCOC(=O)C1=C(C)NC(C)=C(C(=O)OCCOC)C1/C=C/c1ccccc1OC | n | x | 77 | n
Cc1ccc(-c2cc(C(=O)NC3CCCC3)no2)cc1 | n | n | n | n
COc1ccc(C(=O)Nc2nc(-c3cccs3)cs2)cc1 | n | 84.3 | n | n
CO[C@H]1CN(C)C(=O)c2ccc(NC(=O)Nc3ccccc3)cc2OC[C@@H](C)NC[C@H]1C | x | n | x | x
O=c1nc2sc3ccccc3n2c(=O)n1-c1cccc(Cl)c1 | n | 76.2 | n | n
O=C(CCl)N(C/C=C/c1ccccc1)c1ccc2c(c1)OCCO2 | n | x | n | -77
COc1cc(C2C3=C(COC3=O)Oc3cc4c(cc32)OCO4)cc(OC)c1O (configuration not stated) | 60.2 | x | n | n
SMILES | Vif inh | esBAF inh | HSF-1 act | HSF1 inhib
C[C@H]1CN([C@@H](C)CO)C(=O)CCCn2nncc2CO[C@@H]1CN(C)C(=O)Nc1cccc(Oc2ccccn2)c1 | x | n | x | x
Cc1noc(NS(=O)(=O)c2ccc(NC(=O)c3ccc(N4C(=O)c5ccccc5C4=O)cc3)cc2)c1C | n | x | n | n
CCOC(=O)N1CCC(NC(=O)c2oc3c(F)cccc3c2C)CC1 | n | 50 | n | n
COc1ccc(OC)c(N=C2SCCCN2C(=O)c2ccc(N3C(=O)CCC3=O)cc2)c1 | x | x | n | -68
COc1cc(-c2nnc(COc3ccc(Cl)cc3C)o2)cc(OC)c1OC | u | n | n | n
O=C(Nc1ccccc1)C1=C[C@H](c2ccc3c(c2)OCO3)C[C@H](OCCCCO)O1 | n | 48 | n | n
Cc1ccc2c(c1)sc1nc(=O)n(-c3ccc(Cl)cc3)c(=O)n12 | n | n | n | n
C[C@@H]1CCCCO[C@@H](CN(C)S(=O)(=O)c2ccccc2)[C@H](C)CN([C@H](C)CO)C(=O)c2cc(NC(=O)c3ccccc3)ccc2O1 | x | n | x | x
O=C(O)c1cccc2c1-c1ccccc1/C2=N\Nc1ccccc1 | n | 63 | n | n
CCS(=O)(=O)c1ncc(Cl)c(C(=O)Nc2ccc(C)cc2)n1 | n | n | n | -97.7
Cc1noc(C)c1S(=O)(=O)Nc1ccc2c(c1)C(=O)N([C@H](C)CO)C[C@H](C)[C@H](CN(C)C(=O)CCC(F)(F)F)OCCCC[C@@H](C)O2 | x | n | x | x
O=C(NC1CCCCCCC1)c1cc([N+](=O)[O-])ccc1Cl | n | n | n | n
CC1=Nc2cc(C(=O)N3CCCC3)ccc2Sc2c(C)ccc(C)c21 | n | n | u | n
COc1cccc(CN(C)Cc2c(O)ccc3ccccc23)c1 | n | n | 97 | n
C=C1CCC[C@]2(C)C[C@H]3OC(=O)C(CNC(C)(CO)CO)[C@H]3CC12 (some centres not stated) | n | n | 74 | n
O=c1nc2sc3ccccc3n2c(=O)n1-c1ccc(Cl)cc1 | n | 45.6 | n | n
Cc1noc(C)c1NC(=O)N(C)C[C@@H]1OCCCC[C@H](C)Oc2ccc(NC(=O)c3ccncc3)cc2C(=O)N([C@H](C)CO)C[C@H]1C | x | n | x | x
N#CCC(=O)Nc1ccc(C(=O)NNC(=S)NC2CCCCC2)cc1 | 124 | n | x | x
Cc1onc(-c2ccccc2Cl)c1C(=O)Nc1ccc(OCC(=O)N2CCOCC2)cc1 | n | n | n | -84.9
CCOC(=O)c1csc(COc2ccc(OC)cc2)n1 | n | n | 64 | n
CCOC(=O)c1ccc(CNC(=O)c2cc(COc3ccccc3SC)on2)o1 | n | 54.3 | n | n
O=C(NC1CCC1)[C@@H]1[C@@H](CO)[C@@H]2Cn3c(cccc3=O)[C@H]1N2Cc1cc(F)ccc1F | x | n | x | x
CCC(=O)N1C[C@@H](C)[C@@H](OC)CN(C)C(=O)c2cc(NC(=O)Nc3cccc(F)c3)ccc2OC[C@@H]1C | x | n | x | x
C[C@@H]1CN([C@H](C)CO)C(=O)c2cc(NC(=O)NC3CCCCC3)ccc2O[C@@H](C)CCCCO[C@@H]1CN(C)Cc1ccc2c(c1)OCO2 | x | n | x | x
CCOC(=O)N1CCC(Nc2ncnc3c2cnn3-c2ccccc2)CC1 | n | n | n | n
SMILES | Vif inh | esBAF inh | HSF-1 act | HSF1 inhib
Cc1cc(=O)c2n(Cc3ccccc3Cl)nc[n+]2[nH]1 | n | n | 91 | n
COc1ccc(OC)c(/C=C/C(=O)N2C(=O)c3cccc(N)c3C2=O)c1 | n | x | 86 | n
O=C(NCC[C@@H]1CC[C@H](NS(=O)(=O)c2ccccc2)[C@@H](CO)O1)c1ccc2c(c1)OCO2 | x | n | x | x
O=C(Nc1cccc(O)c1)c1cccc(C(=O)Nc2cccc(O)c2)c1 | n | n | n | n
O=C(c1ccc(-c2cc(Cl)ccc2Cl)o1)N1CCOCC1 | n | n | n | n
CCOc1ccc2nc(N3CCCCCC3)sc2c1 | n | n | 72 | n
Cc1nn(-c2ccccc2)c(N)c1N=O | n | x | n | n
CCc1ccc(-c2nc(CCl)cs2)cc1 | 100.0 | n | n | n

High-throughput results (PubChem BioAssay)
